Experimental data taken from article PMC10726135, “HNF4α isoforms regulate the circadian balance between carbohydrate and lipid metabolism in the liver”.
Whole data set: some 18,000 sequences, median “log2 normalized intensity” near 0.39, cut for the highest 2% near 6.6. For the sample, the highest values were picked, then their nearest neighbours and some sequences at random.

These sequences were tested against T1, HNF4alpha2 (COS-7 nuclear extract) (Homo sapiens, UniProt P41235 1-474) (assay: protein-binding microarray; COS-7 nuclear extract on double-stranded Agilent 4x180k PBM; binding buffer, salt, pH and temperature not given in the material; high values mean tight binding). Settings: chain copies: 2; label: 3' end of strand 1 on the slide; dsDNA, one strand shown.
T1 sequence: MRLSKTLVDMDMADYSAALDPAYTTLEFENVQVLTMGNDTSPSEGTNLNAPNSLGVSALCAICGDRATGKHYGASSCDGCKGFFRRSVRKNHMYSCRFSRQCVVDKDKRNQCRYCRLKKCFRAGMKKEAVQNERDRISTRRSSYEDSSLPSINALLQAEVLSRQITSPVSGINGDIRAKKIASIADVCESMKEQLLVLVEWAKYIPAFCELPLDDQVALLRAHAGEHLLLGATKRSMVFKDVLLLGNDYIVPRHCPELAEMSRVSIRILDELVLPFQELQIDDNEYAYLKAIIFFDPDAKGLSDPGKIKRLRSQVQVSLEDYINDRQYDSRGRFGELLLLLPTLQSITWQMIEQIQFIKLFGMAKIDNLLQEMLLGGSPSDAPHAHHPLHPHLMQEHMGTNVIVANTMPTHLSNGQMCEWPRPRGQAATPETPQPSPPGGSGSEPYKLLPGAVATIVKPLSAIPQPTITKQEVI
Method in brief: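 Double-stranded oligonucleotides of ~60 nt, representing ~44,000 test sequences in quadruplicate, made up a custom Agilent SurePrint G3 4x180k array. Nuclear extracts from COS-7 cells transiently transfected by CaPO4 with a human HNF4α isoform expression vector were applied, and bound HNF4α was imaged at 2-µm resolution on an Agilent G2565CA scanner. Binding signal refers to the background-corrected, normalized gProcessedSignal output of Agilent software.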

Sequence | binding signal [log2 normalized intensity]
TTCTTCCTGTTTGACCTTCGAACCCTTGCCGCCTAGGGAGATTAGAGTATCGGTCGA | 9.01
TATGGATAGGCACATATTGGATCTCTGGTAGCCTAGGGAGATTAGAGTATCGGTCGA | 0.865
GAGCCTGCACGCCTGTTCACATTCCAGTGTGCCTAGGGAGATTAGAGTATCGGTCGA | -0.595
CTTTGTGGCAGGAGGAGCTGTTTGACATCCGCCTAGGGAGATTAGAGTATCGGTCGA | 0.0869
ATAGCAAAAGTGACCTTTGCTCCAGTTCCCGCCTAGGGAGATTAGAGTATCGGTCGA | 7.8
ATGGACTTTGAAGGAGATTCCTGTGTCAGCGCCTAGGGAGATTAGAGTATCGGTCGA | 0.984
GCCCTCCCCCAGAGAGAACAGTCCTACAAAGCCTAGGGAGATTAGAGTATCGGTCGA | 2.08
TGCTTGGAATGCTATTTGCATTGACACAACGCCTAGGGAGATTAGAGTATCGGTCGA | 0.296
CCCTCCCTAAATCCAGAGGTATTTGGCCCAGCCTAGGGAGATTAGAGTATCGGTCGA | 1.59
CTCAGTCATACCACATGGATGGATTCAGATGCCTAGGGAGATTAGAGTATCGGTCGA | 0.259
CAACTGACATCTGGAAATGTTTGTAGGGACGCCTAGGGAGATTAGAGTATCGGTCGA | 0.308
ACATGACCTTTGTCCGTTCCTGCCTGGAGCGCCTAGGGAGATTAGAGTATCGGTCGA | 4.82
AGTATCATGTTGGCATTCCAGGATGAAGGAGCCTAGGGAGATTAGAGTATCGGTCGA | 0.674
TCAGGAGTGATGCCAGAAGATTAGTGATGGGCCTAGGGAGATTAGAGTATCGGTCGA | -0.625
ACTGCCTGACCCCAAGTAATAGCCGTTTCTGCCTAGGGAGATTAGAGTATCGGTCGA | 1.07
TGGCACCTGAAGCTGCCCTTTGCACATGCCGCCTAGGGAGATTAGAGTATCGGTCGA | 4.08
TGACCTTTGCATTCTTACCCAAGCCCCAAAGCCTAGGGAGATTAGAGTATCGGTCGA | 3.73
ATCCCCTCCTGGACTTTGGTCTCATGGGCCGCCTAGGGAGATTAGAGTATCGGTCGA | 6.4
TTCTTTTTGAAGCAAAGCCTTTGAGCAGATGCCTAGGGAGATTAGAGTATCGGTCGA | 0.819
CCCTTGGAATGTGACCTTAGACCCCTGAATGCCTAGGGAGATTAGAGTATCGGTCGA | 5.74
TTCAATTTTTTTGTTGTTATCCATTTAAAAGCCTAGGGAGATTAGAGTATCGGTCGA | 1.04
GATCCTCCCACTTCAGCCTCCCGAGTAGTTGCCTAGGGAGATTAGAGTATCGGTCGA | 2.81
AGCTCGCTCAGCTGGTTGCCCCTTTGACCCGCCTAGGGAGATTAGAGTATCGGTCGA | 7.89
TTAGAGAAAGGGTCAAAGGTTAAGCCATTGGCCTAGGGAGATTAGAGTATCGGTCGA | 5.92
AAAGGTCATCGCACCGGCAGGGGAGAACTTGCCTAGGGAGATTAGAGTATCGGTCGA | 0.284
TCAGTTTGGCTCTTATGTCCCTCCTGACCTGCCTAGGGAGATTAGAGTATCGGTCGA | 3.25

Sequence | binding signal [log2 normalized intensity]
ATGTGGGGAAACTGGACTGTAATTTGTGGTGCCTAGGGAGATTAGAGTATCGGTCGA | 1.43
GACAAAGGTCATTCATGTGCAGGTTGGAATGCCTAGGGAGATTAGAGTATCGGTCGA | 2.77
AAACTCTGAAGGCAAATTCTTAGAATTGCAGCCTAGGGAGATTAGAGTATCGGTCGA | -0.775
GGGCAGCAAACCTACCTGAACTTTGCCCCAGCCTAGGGAGATTAGAGTATCGGTCGA | 7.99
ACAAAAACTGTTTCTATGTGACCTTCACCCGCCTAGGGAGATTAGAGTATCGGTCGA | 5.26
CTCTAGGGTAGATAAGGATGGATCAAAGGAGCCTAGGGAGATTAGAGTATCGGTCGA | -0.461
GGACTTCGAATGGTATGCTAGAGTACTTGGGCCTAGGGAGATTAGAGTATCGGTCGA | 1.23
GCTAGTAAGGAGCTGAGTCATAGTGGACTTGCCTAGGGAGATTAGAGTATCGGTCGA | 3.44
TTACTATAGGTTCTACTCTCCCCAGTTCAAGCCTAGGGAGATTAGAGTATCGGTCGA | 3.24
GTGGGAGAAAGCTTTGGACTTTGGGCTGTGGCCTAGGGAGATTAGAGTATCGGTCGA | 5.72
CCAGTTTTCCCAAAGGAGCTTTATTGGTTCGCCTAGGGAGATTAGAGTATCGGTCGA | 1.5
GGGCAGGGTCAGAACCTGCCCATGACCTTTGCCTAGGGAGATTAGAGTATCGGTCGA | 5.92
AGGGTCTTTGCAACTGTGTGTGGCCTGCACGCCTAGGGAGATTAGAGTATCGGTCGA | 1.38
ACCAGGGGGCAGAGTGAGCAGCACTTTTGGGCCTAGGGAGATTAGAGTATCGGTCGA | -0.845
AGCCACCGCGCCCCGCCCCCAGTGCACCTTGCCTAGGGAGATTAGAGTATCGGTCGA | 5.11
AGGCAGTCTGTTGACCTTTGGCCAAGGGCAGCCTAGGGAGATTAGAGTATCGGTCGA | 7.73
CATGGGCTGTCACCTTTACCCCCACTCTCCGCCTAGGGAGATTAGAGTATCGGTCGA | 4.46
TGGACTTTGGAATTAAGGAGATTTGGCTTTGCCTAGGGAGATTAGAGTATCGGTCGA | 4.84
ATCTAAGCTGGACTTTGAACTTCATGTGTGGCCTAGGGAGATTAGAGTATCGGTCGA | 7.91
TACTGGGGATGGACTTTGGCCCTCAGCCCAGCCTAGGGAGATTAGAGTATCGGTCGA | 8.56
CTTTGAGAAAGCAAAGTCCCTGGGGACAGGGCCTAGGGAGATTAGAGTATCGGTCGA | -0.0595
TGGATGGGGGAGGGGACTTCGCTGGAGGTGGCCTAGGGAGATTAGAGTATCGGTCGA | -0.382
GAAAAGGCCTGACCTTTGCCCTCTGGCCCTGCCTAGGGAGATTAGAGTATCGGTCGA | 9.1
TAGGTTTGTGAGTCCAAAGGTCAGCCGGGGGCCTAGGGAGATTAGAGTATCGGTCGA | 7.74
CATGAAGGTCTCCTTGACTTCAAAGGCATTGCCTAGGGAGATTAGAGTATCGGTCGA | 0.693
TCCTCCCCTCCCCTCCCCCCACTCAAAATAGCCTAGGGAGATTAGAGTATCGGTCGA | 6.79
